Laboratory results reported in the supplement of paper PMC13380429.

The compounds below were run on Vero E6 infected with SARS-CoV-2 (assay: inhibition of SARS-CoV-2 cytopathic effect; higher = more antiviral protection, active = above 15). Conditions: 8.33 nM; 48 h.
`N#CCC(=O)c1ccccc1` was tested, and the “inhibition of SARS-CoV-2 cytopathic effect” value (from here on “inhibition”) was 4.15% (inactive). `CC[C@@H](C(N)=O)N1CCCC1=O` [levetiracetam] was tested, and the “inhibition” value was 0.42% (inactive). In the case of `CCC[C@@H]1C[C@@H](C(=O)N[C@@H]([C@H]2O[C@H](SC)[C@H](O)[C@@H](O)[C@H]2O)[C@@H](C)O)N(C)C1` [lincomycin], the “inhibition” value is reported as 2.66% (inactive). `O=C(OCCOCCO)c1ccccc1Nc1cccc(C(F)(F)F)c1` [etofenamate] was tested, and the “inhibition” value was -1.53% (inactive). `CC1(C)[C@@H]2C[C@@H](O)[C@@](C)(O)[C@H]1C2` [2,3-cis/exo-pinanediol] was tested, and the “inhibition” value was 1.89% (inactive).

Same assay, conditions: 100 nM; 48 h
`CC(C)(C)c1cc(C(C)(C)C)c(NC(=O)c2c[nH]c3ccccc3c2=O)cc1O` [ivacaftor] was tested, and the “inhibition” value was -2.96% (inactive). In the case of `Cc1ccc(NC(=O)CCCCCC(=O)Nc2ccccc2N)cc1`, the “inhibition” value is reported as 0.54% (inactive). `CC(C)(N)Cc1ccccc1` [phentermine] was tested, and the “inhibition” value was 2.37% (inactive). With `CNC1CC(N)C(O)C(OC2OC(CO)C(O)C3OC4(OC(C(N)CO)C(O)C(O)C4O)OC23)C1O` (stereo not given) [Hygromycin B] the “inhibition” value was -0.49% (inactive). In the case of `O=C(O)c1cc(O)c2c(c1)C(=O)c1cccc(O)c1C2=O` [rhein], the “inhibition” value is reported as -3.51% (inactive). With `C[C@]12CC[C@@H]3c4ccc(OS(=O)(=O)O)cc4CC[C@H]3[C@@H]1CCC2=O` [estropipate] the “inhibition” value was 0.66% (inactive). With `O=C1NS(=O)(=O)c2ccccc21` [saccharin] the “inhibition” value was 0.17% (inactive). In the case of `O=C(O)COc1nn(Cc2ccccc2)c2ccccc12` [bendazac], the “inhibition” value is reported as 0.57% (inactive). With `Nc1ncnc2c1c(-c1cnc3[nH]ccc3c1)nn2C1CCCC1` the “inhibition” value was 0.41% (inactive). In the case of `CC(C)(N)c1nc(-c2ccc(OC(F)(F)F)cc2)c[nH]1`, the “inhibition” value is reported as 2.45% (inactive). With `CCCN(CCC)[C@H]1CCc2cccc(O)c2C1` [8-hydroxy-DPAT] the “inhibition” value was 1.06% (inactive). In the case of `Cc1nnsc1C(=O)Nc1ccc(-n2nc(C(F)(F)F)cc2C(F)(F)F)cc1`, the “inhibition” value is reported as 0.56% (inactive). With `O=C(O)C(Cl)Cl` [dichloroacetate] the “inhibition” value was 2.35% (inactive). With `COC(=O)[C@H](CC(C)C)NC(=O)[C@@H](N)CC(C)C` [leucylleucine-methyl-ester] the “inhibition” value was -1.7% (inactive). In the case of `COc1cccc2cc(-c3nc([C@H]4CC[C@H](C(=O)O)CC4)n4ncnc(N)c34)[nH]c12`, the “inhibition” value is reported as 4.58% (inactive). For `O=C(O)c1ccccc1Nc1cccc(C(F)(F)F)c1` [flufenamic-acid], the “inhibition” value was -0.92% (inactive). `O=C(CCc1ccc(O)cc1)c1c(O)cc(O)cc1O` [phloretin] was tested, and the “inhibition” value was 6.09% (inactive). `N[C@@H](CS)C(=O)O` [L-cysteine] was tested, and the “inhibition” value was -0.65% (inactive). `CC(C)NCC(O)c1ccc2ccccc2c1` (stereo not given) [pronethalol] was tested, and the “inhibition” value was -0.07% (inactive). In the case of `O=c1[nH]c2ccccc2n1C1CCN(CCCC(c2ccc(F)cc2)c2ccc(F)cc2)CC1` [pimozide], the “inhibition” value is reported as 0.1% (inactive). In the case of `CC(C)NCC(O)COc1cccc2ccccc12` (stereo not given) [propranolol], the “inhibition” value is reported as -0.637% (inactive). For `N#C/C(=C\c1cccn1S(=O)(=O)c1cccc([N+](=O)[O-])c1)S(=O)(=O)c1ccc(F)cc1`, the “inhibition” value was -0.6% (inactive). `Cc1csc(S(=O)(=O)N(CC(C)C)c2cc3c(cc2OCc2ccc(C(=O)O)cc2)CCC3)n1` was tested, and the “inhibition” value was 3.16% (inactive). `CC(C)[C@@H](C)/C=C/[C@@H](C)[C@H]1CC[C@H]2C3=CC=C4C[C@@H](O)CC[C@]4(C)[C@H]3CC[C@]12C` [ergosterol] was tested, and the “inhibition” value was 0.86% (inactive). `O=C(NCCO)c1cc(C(=O)NCCO)cc(C(=O)NCCO)c1` was tested, and the “inhibition” value was -1.2% (inactive). For `C[C@H]1NC(=O)NC1=O` [5-methylhydantoin-(D)], the “inhibition” value was -0.63% (inactive). In the case of `COc1ccc(C(=O)c2c(C)n(CCN3CCOCC3)c3cc(I)ccc23)cc1`, the “inhibition” value is reported as -3.42% (inactive). With `COP(=O)(OC)OC(c1ccc(Cl)cc1)P(=O)(OC)OC` (stereo not given) [mifobate] the “inhibition” value was -3.08% (inactive). For `O=C(Nc1cccc2c(=O)cc(-c3nnn[nH]3)oc12)c1ccc(OCCCCc2ccccc2)cc1` [pranlukast], the “inhibition” value was 0.47% (inactive). With `C#Cc1cncc([C@@H]2CCCN2C)c1` [altinicline] the “inhibition” value was -1.9% (inactive). `FC(F)(F)Oc1ccc2nc(-c3ccc(OCCOCCOc4ccc(-c5nc6ccc(OC(F)(F)F)cc6[nH]5)nc4)cn3)[nH]c2c1` was tested, and the “inhibition” value was 0.99% (inactive). `Nc1ncnc2c1ncn2[C@@H]1O[C@H](COP(=O)(O)O)[C@@H](O)[C@H]1O` [adenosine-phosphate] was tested, and the “inhibition” value was -4.25% (inactive). With `CC(C)Oc1cccc(CC(=O)N2CCC[C@](CC[N+]34CCC(c5ccccc5)(CC3)CC4)(c3ccc(Cl)c(Cl)c3)C2)c1` the “inhibition” value was 0.54% (inactive). `Cc1ccc2c(c1)[C@]13CCCC[C@@H]1[C@H](C2)N(C)CC3` [dimemorfan] was tested, and the “inhibition” value was 0.04% (inactive). With `OC[C@H]1O[C@@H](c2ccc(F)c(Cc3cc4ccccc4s3)c2)[C@H](O)[C@@H](O)[C@@H]1O` [ipragliflozin-L-proline] the “inhibition” value was 0.41% (inactive). In the case of `N#CCC(=O)c1ccccc1`, the “inhibition” value is reported as 0.67% (inactive). `CC[C@@H](C(N)=O)N1CCCC1=O` [levetiracetam] was tested, and the “inhibition” value was 0.01% (inactive). `CCC[C@@H]1C[C@@H](C(=O)N[C@@H]([C@H]2O[C@H](SC)[C@H](O)[C@@H](O)[C@H]2O)[C@@H](C)O)N(C)C1` [lincomycin] was tested, and the “inhibition” value was -0.29% (inactive). In the case of `O=C(OCCOCCO)c1ccccc1Nc1cccc(C(F)(F)F)c1` [etofenamate], the “inhibition” value is reported as 0.55% (inactive). For `CC1(C)[C@@H]2C[C@@H](O)[C@@](C)(O)[C@H]1C2` [2,3-cis/exo-pinanediol], the “inhibition” value was 2.23% (inactive).
